These results are taken from PubChem BioAssay AID778 (Sanford-Burnham Center for Chemical Genomics, 2007).

Hit rate of the full screen: of about 96,000 compounds, about 20,000 (21%) were called active. Not all results are given here. Values without a mark were called inactive.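 How the source made its calls: active means CYP2C19 inhibition above a set limit at 5 µM in the primary screen (cut at about 50% in these data); inactive means the rest.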

This experiment deals with Cytochrome P450 2C19 (Homo sapiens) (UniProt P33261). The experiment in a line: blockers of cytochrome P450 2C19 activity – biochemical, luminescence, ADME assay, primary screen (AID 778).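 Further: plate controls were negative control wells for no effect and 2.5 mM tranylcypromine positive control for full effect.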 The following applies: CYP2C19 Supersomes, luciferin-H EGE luminescence, 30 min; at 5 µM; active compounds read high.
Cytochrome P450 2C19 (Homo sapiens), sequence (P33261 whole entry, looked up): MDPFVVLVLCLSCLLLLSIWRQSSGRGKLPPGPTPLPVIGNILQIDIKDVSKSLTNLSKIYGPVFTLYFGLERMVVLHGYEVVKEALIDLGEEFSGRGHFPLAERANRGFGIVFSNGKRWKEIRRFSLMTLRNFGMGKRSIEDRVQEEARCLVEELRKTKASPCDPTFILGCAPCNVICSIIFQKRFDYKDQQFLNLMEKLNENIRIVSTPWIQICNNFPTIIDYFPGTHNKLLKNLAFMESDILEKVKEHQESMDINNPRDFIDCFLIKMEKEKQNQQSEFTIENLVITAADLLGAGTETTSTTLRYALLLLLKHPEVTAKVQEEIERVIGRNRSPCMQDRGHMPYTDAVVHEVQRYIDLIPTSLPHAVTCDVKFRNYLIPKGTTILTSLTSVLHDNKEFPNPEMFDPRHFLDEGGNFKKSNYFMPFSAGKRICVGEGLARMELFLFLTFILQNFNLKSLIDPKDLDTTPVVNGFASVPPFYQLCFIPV
For the compound `CN1C(=O)C(CC(N)=O)N(NC(=O)c2ccc(Cl)cc2)C1=S` (centres undefined), the inhibition is -7.8%.

With `COc1cc(OC)cc(-c2cc3nc(C4CCN(C(=O)OC(C)(C)C)CC4)cc(=O)n3[nH]2)c1`, the inhibition was 2.8%.

Regarding `COc1ccccc1N1CCN(C(=O)c2cc3c(-c4ccc(Cl)cc4)nn(C)c3s2)CC1`, the inhibition was 74.1% (active).

Regarding `CC1(C)SC2c3ccccc3C(=O)N2[C@@H]1C(=O)NCc1ccco1` (some centres undefined), the inhibition is 62.8% (active).

Consider `Cc1cc(N/C=C\C(=O)c2ccc(Cl)c(Cl)c2)no1`, for which the inhibition is 40.4%.

As to `CCOc1ccccc1Oc1cn[nH]c1-c1ccc(OC)cc1O`, the inhibition was 100% (active).

For the compound `O=C(Nc1sc2c(c1-c1nc3ccccc3[nH]1)CCCC2)C1CC1`, the inhibition is 9.4%.

On to `COc1ccc(N(CC(=O)NC(C)(C)C)C(=O)c2ccco2)cc1`, for which the inhibition was -6.7%.

On to `S=C(NCCC1=CCCCC1)Nc1ccccc1`, for which the inhibition is 46.9%.

As to `CNC(=O)c1nnc(Cc2ccc(Cl)cc2)o1`, the inhibition is 45.2%.

On to `CN1CCN(c2ccc([N+](=O)[O-])c(Sc3nc4ccccc4[nH]3)c2)CC1`, for which the inhibition is 33.8%.

As to `Cc1noc(NS(=O)(=O)c2ccc(NC(=O)C34CCC(CC3)C4)cc2)c1C`, the inhibition was -12.3%.

`N#C/C(=C/c1ccc(Cl)cc1)NC(=O)c1ccccc1`: the inhibition is 3.3%.

`O=C(CS(=O)(=O)Cc1ccccc1)Nc1cccnc1`: the inhibition is 6.9%.

With `Cc1cccc(-n2ncc(C#N)c2-n2cccc2)c1`, the inhibition was 21.9%.

In the case of `CCC(C)NC(=O)N[C@@H](CCSC)C(=O)O` (some centres undefined), the inhibition is -1.9%.

For `CC(=O)C1=C(O)C(=O)N(c2ccc(S(N)(=O)=O)cc2)C1c1ccccc1F` (centres undefined), the inhibition was -8%.

As to `COc1nc(Oc2ccc(=O)n(C)n2)nc(N(C)C)n1`, the inhibition was -17.1%.

`Cc1cc(C)c(S(=O)(=O)c2ccccc2)c(OC(=O)c2c(F)cccc2Cl)n1`: the inhibition was 12.4%.

Consider `Cn1c(=O)n(C)c2cc(S(=O)(=O)N3CCCc4ccccc43)ccc21`, for which the inhibition is 98.7% (active).

Consider `COc1ccc(C(=O)N(Cc2ccc(N(C)C)cc2)C2CCS(=O)(=O)C2)cc1` (centres undefined), for which the inhibition was 8.9%.

For `CCC1CCCCN1CCCNC(=O)C1CCC(Cn2c(=O)[nH]c3ccccc3c2=O)CC1` (centres undefined), the inhibition was 6%.

Take `Cc1ccc2cc(C#N)c(SCC(=O)NCC3CCCO3)nc2c1C` (centres undefined): the inhibition was -2.3%.

Regarding `CCCOc1ccc(Cn2c(O)cc(=O)[nH]c2=O)cc1`, the inhibition is -7.8%.

As to `C=CCOC(=O)C1=C(C)OC(N)=C(C#N)C1c1ccc(F)cc1` (centres undefined), the inhibition was 75.2% (active).

Consider `CCc1c(O)nc(SCC(=O)N2CCCCC2)n(-c2ccccc2C)c1=O`, for which the inhibition was 0.9%.

Consider `CCCCn1c(SCC(=O)NCCc2ccc(OC)c(OC)c2)nc2c1c(=O)n(C)c(=O)n2C`, for which the inhibition was -14.1%.

For `CCn1c2c(c3ccc(OC)cc31)CCCC2=O`, the inhibition was 7.5%.

Regarding `CCOC(=O)CSc1nnc(-c2ccco2)n1C`, the inhibition was -5.6%.

As to `CCOc1c2ccc(C(=O)NCc3ccc(OC(F)(F)F)cc3)cc2nn1C`, the inhibition is 13.9%.

As to `CCCCSc1nnc(-c2ccc(NC(=O)CC)cc2)n1C`, the inhibition is 21.4%.

In the case of `CC1=C(C(=O)Nc2ccccc2)C(c2cccs2)C(C#N)=C(SCC#N)N1` (centres undefined), the inhibition is 88.8% (active).

On to `COc1ccc(OCCCON2C(=O)c3ccccc3C2=O)cc1`, for which the inhibition was 26.4%.

Turning to `O=C(CCSc1ccccc1)NCCSc1ccccn1`, the inhibition was 71% (active).

On to `Nc1c(C(=O)NCc2ccccc2)sc2nc3c(cc12)C(=O)CCC3`, for which the inhibition is -16.5%.

With `O=C1CSC(c2ccccc2)N1c1nc(-c2ccc(Cl)cc2Cl)cs1` (centres undefined), the inhibition was -2.8%.

Turning to `CCOc1cc(N2CCOCC2)c(OCC)cc1NC(=O)COC(=O)[C@H](Cc1c[nH]c2ccccc12)NC(C)=O`, the inhibition was -4.2%.

`CCN(CC)C(=O)CSc1nnc(C2CCCCC2)o1`: the inhibition was 8.6%.

For the compound `O=C(CSc1nc(-c2ccco2)cc(C(F)(F)F)n1)NCc1cccs1`, the inhibition was 8.5%.

Consider `CCC1CCCCN1CCCNC(=O)Cn1nc(-c2ccccc2)ccc1=O` (centres undefined), for which the inhibition was -1.3%.

For `CCN(CC)P(=O)(/C(Cl)=C\Nc1c(C)n(C)n(-c2ccccc2)c1=O)N(CC)CC`, the inhibition is -1.6%.

Regarding `COc1ccc(N2C(=O)CCC(C(=O)Nc3ccccn3)C2c2ccc(OC)c(OC)c2)cc1` (centres undefined), the inhibition was 28.2%.

As for `CCC1(C)Cc2c(sc3[nH]c(=S)n(Cc4ccccc4)c(=O)c23)CO1` (centres undefined), the inhibition was 9.8%.

With `NC(=S)c1ccc(C(N)=S)o1`, the inhibition was 60.2% (active).

As for `Cc1ccc(-c2n[nH]c(=S)n2/N=C/c2cc3c(cc2[N+](=O)[O-])OCO3)cc1`, the inhibition was 0.8%.

Turning to `CCCc1nc(SCC(=O)Nc2ccccc2OC)c2c(=O)n(C)c(=O)n(C)c2n1`, the inhibition is 41%.

In the case of `O=C(NCCCN1CCN(C2CCCCC2)CC1)Nc1ccccc1C(F)(F)F`, the inhibition is -6.6%.

On to `COc1ccc(NC(=O)c2c(C)oc3c2CCCC3)cc1`, for which the inhibition is 24.5%.

As for `Cc1nnc(SCc2cc(=O)[nH]c(N3CCN(Cc4ccccc4)CC3)n2)s1`, the inhibition is 50.4% (active).

Turning to `COc1ccc(N2CCN(Cc3cc(=O)oc4ccc5ccccc5c34)CC2)cc1`, the inhibition is 12.4%.

In the case of `COc1ccc(NS(=O)(=O)c2ccc(NC(=S)NC(=O)CC(C)C)cc2)cc1`, the inhibition is 25.1%.

As to `CC(C(=O)N1CCOCC1)N1c2cccc3cccc(c23)S1(=O)=O` (centres undefined), the inhibition is 80.5% (active).

Consider `CCOC(=O)/C=c1\s/c(=C\c2ccccc2OC)c(=O)n1CC(=O)N1CCOCC1`, for which the inhibition was -9.3%.

Take `CC(=O)Nc1ccc(S(=O)(=O)Nc2ccc(N3CCOCC3)c(F)c2)cc1`: the inhibition is 93.5% (active).

Regarding `CCOC(=O)C(CCOc1cccc(CC)c1)C(=O)OCC`, the inhibition is 42%.

For the compound `Cc1cccc(N2CCN(Cc3c(C)n(C)n(-c4ccccc4)c3=O)CC2)c1C`, the inhibition was 15.2%.

In the case of `COc1ccc(CNC2CCCCC2)cc1`, the inhibition is 69.4% (active).

Consider `NS(=O)(=O)c1ccc(Nc2nc(-c3ccccc3)cs2)cc1`, for which the inhibition is 28.5%.

`COc1cc(/C=N/O)cc(Br)c1OS(=O)(=O)c1ccc(C)cc1`: the inhibition is 73.4% (active).

On to `CN(C)S(=O)(=O)c1ccc(Oc2ccc(S(=O)(=O)N(C)C)cc2)cc1`, for which the inhibition was 19.7%.

Regarding `C=CCOc1c2ccc(C(=O)N(CC)c3ccc(OC)cc3)cc2nn1C`, the inhibition is 44.1%.

`CCCCN(CC)CCCNC(=O)CS(=O)(=O)Cc1nc(-c2cccc(OC)c2)oc1C`: the inhibition was -1.1%.

With `COc1ccc(NC(=O)CCNC(=O)Cn2ccc3ccccc3c2=O)c(OC)c1`, the inhibition was -2.7%.

Consider `COC(=O)c1ccccc1NC(=O)c1cncc(Br)c1`, for which the inhibition is 30.8%.

`CC1(C)CN=C(N2CCN(c3ncnc4sc5c(c34)CCCC5)CC2)S1`: the inhibition is 32%.

For the compound `Cc1nn(-c2ncc(C(F)(F)F)cc2Cl)c(=O)n1-c1ccccc1`, the inhibition is 23.9%.

On to `Fc1ccc(N2N=C(c3cccs3)CC2c2ccco2)c(F)c1` (centres undefined), for which the inhibition is 2.3%.

With `CCOC(=O)NC(C(F)(F)F)(C(F)(F)F)P(=O)(c1ccccc1)c1ccccc1`, the inhibition was -3.8%.

For the compound `CC(=O)c1cnn(-c2cc(Oc3ccc(F)cc3)ncn2)c1C`, the inhibition is 46.1%.

One may read the inhibition as the drop in the measured response relative to a control, in per cent.
